# Experimental data from PubChem BioAssay.
# Values without a mark were called inactive. How the calls were made is not given here.
# Target: Pantothenate synthetase (Mycobacterium tuberculosis (strain ATCC 25618 / H37Rv)) (UniProt P9WIL5)
# Test: Recombinant Mtb pantothenate synthetase (PanC) inhibitors, coupled enzyme, confirmatory (AID 375);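 further: 0% = full reaction with vehicle and 100% = no enzyme background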
# Settings: coupled enzyme assay; at 10 µM, stronger effect = higher value
# Pantothenate synthetase (Mycobacterium tuberculosis (strain ATCC 25618 / H37Rv)), sequence (P9WIL5 whole entry, looked up): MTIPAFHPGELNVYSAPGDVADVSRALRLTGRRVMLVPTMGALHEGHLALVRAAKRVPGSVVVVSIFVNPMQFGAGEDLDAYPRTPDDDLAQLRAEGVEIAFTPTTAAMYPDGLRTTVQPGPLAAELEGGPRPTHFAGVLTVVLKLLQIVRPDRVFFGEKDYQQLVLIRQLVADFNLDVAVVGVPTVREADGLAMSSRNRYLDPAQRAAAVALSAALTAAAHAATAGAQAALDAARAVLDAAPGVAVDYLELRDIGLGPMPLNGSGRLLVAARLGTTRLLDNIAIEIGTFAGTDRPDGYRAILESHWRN
row,Structure (SMILES),inhibition [%]
1,COc1ccc(CCNC(=O)c2cc(-c3cc(C)c(C)cc3O)n[nH]2)cc1OC,0
2,CC(=O)NCCOc1cccc(OCCNC(C)=O)c1,2
3,O=C(/C=C/c1ccccc1)c1ccccc1,0
4,Cn1cccc1-c1cc(C(=O)O)[nH]n1,0
5,O=C(c1cccc(F)c1)N1CCc2ccccc21,0
6,COc1cccc(C2C(C(=O)c3cccs3)=C(O)C(=O)N2CCCn2ccnc2)c1OC (stereo not given),0
7,CCN(CC)CCNC(=O)c1cc(Cl)c(N)cc1OC,0
8,COc1cc(OC)c(NC(=O)c2ccco2)cc1Cl,0
9,O=C(c1cccs1)N1CCN=C1SCc1ccccc1,4
10,COc1ccccc1NC(=O)CC(NCc1ccccc1)C(=O)O (stereo not given),5
11,COCC(=O)N(Cc1ccc(OC)cc1)Cc1nc2ccccc2c(=O)[nH]1,0
12,O=S(=O)(c1cccc(S(=O)(=O)N2CCC(N3CCCCC3)CC2)c1)N1CCOCC1,0
13,CC1=Nn2c(nnc2-c2ccccc2)SC1,0
14,Cc1cc(NC(=O)COC(=O)c2cccc(S(=O)(=O)N3CCOCC3)c2)no1,1
15,COC(=O)CSC1=NS(=O)(=O)c2ccccc21,0
16,Cc1cnnc2c1-c1nonc1CC2,4
17,CC(C)CC(c1nnnn1C(C)(C)C)N1CCN(C2CCCC2)CC1 (stereo not given),0
18,COc1ccc(-c2noc(CN3C(=O)c4ccccc4C3=O)n2)cc1,0
19,COc1ccc(CCN(Cc2cc3cccc(C)c3[nH]c2=O)C(=O)N2CCCC2)cc1OC,0
20,O=C(CN(C(=O)CCC(=O)Nc1nccs1)c1ccccc1F)NCC1CCCO1 (stereo not given),2

row,Structure (SMILES),inhibition [%]
1,CCCNC(=O)c1ccccc1NC(=O)CN(c1ccccc1OCC)S(C)(=O)=O,0
2,COC(=O)Cc1[nH]nc2c1C(C1C=CCCC1)C(C#N)=C(N)O2 (stereo not given),3
3,CC(C)(C)C1=Nn2c(nnc2-c2n[nH]c3c2CCC3)SC1,8
4,Cc1cc(C)n(C2=NS(=O)(=O)c3ccccc32)n1,1
5,CCCCn1c(=O)[nH]c(=O)c2c1nc(COc1ccc(C#N)cc1)n2CCC,4
6,Nc1nnc(-c2cn(-c3ccccc3)nc2-c2ccccc2)o1,0
7,N#CCCNCC1(c2ccccc2)CCCC1,7
8,CC(COc1ccccc1)N(CCCl)Cc1ccccc1 (stereo not given),0
9,COC(=O)c1ccc(Oc2nc(NC(C)C)nc(N(C)C)n2)cc1,1
10,CCCCc1nc2ccccc2n2cc3c(=O)n(C)c(=O)n(C)c3c12,0
11,NC(=O)c1c(-c2ccccc2)oc2ccc(O)cc12,0
12,CCNC(=O)CC1C(=O)N(c2ccc(F)cc2)C(=O)N1CCC(C)C (stereo not given),0
13,COc1ccc(OC)c(S(=O)(=O)NCCO)c1,1
14,CC(C)CCN(C)C1CCN(S(=O)(=O)c2ccc(F)cc2)CC1,0
15,Cc1ccc(O)c(C(=O)c2cc(C#N)c(=O)n(CC3CCCO3)c2)c1 (stereo not given),8
16,Cc1nn(C(=O)c2ccccc2)c2c1C(=O)CC(C)(C)C2,0
17,CCOC(=O)C1CCN(Cc2c(O)ccc3ccccc23)CC1,1
18,COc1ccc(-c2nnc(-c3cccs3)o2)cc1OC,0
19,C=CCN(C(=O)CNS(=O)(=O)c1ccccc1)C(C(=O)NCCOC)c1ccncc1 (stereo not given),0
20,Cc1cc(C)c2oc(=O)cc(CN3CCOCC3)c2c1,0
